Compound activity: PubChem BioAssay, The Scripps Research Institute Molecular Screening Center
PAFAH2 inh = PAFAH2 (human) inhibition; Q99487; recombinant PAFAH2, FP-rhodamine activity probe, fluorescence polarization; inhibition, % at 3.39 µM; 0.99% of 340,000 active;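 active = inhibition above the mean over all tested compounds plus 3 SD, cut at about 30% in these data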;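 also: inhibitors block probe labeling of enzyme so polarization drops; 0% = enzyme with DMSO and 100% = wells lacking PAFAH2 protein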
PME-1 inh = PME-1 (human) inhibition | inhibition, % at 5.9 µM | 0.53% of 320,000 active | recombinant PME-1, FP-Rh probe fluorescence polarization | AID 2130;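 active = inhibition above the campaign mean of all compounds plus 3 SD, cut at about 26% in these data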;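 also: competitive labeling of PME-1 active site by serine hydrolase directed probe; 0% = PME-1 with DMSO and 100% = wells lacking PME-1 enzyme; inhibitors block probe labeling so polarization falls and inhibition rises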
pPAFAH inh = pPAFAH (human) enzyme inhibition | Q13093 | recombinant pPAFAH, FP-rhodamine probe fluorescence polarization | inhibition, % at 3.39 µM | 1.5% of 330,000 active | AID 463082;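 active = inhibition above the mean inhibition across the screen plus 3 SD, cut at about 25% in these data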;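 also: inhibitors block binding of the rhodamine activity-based probe so polarization drops; 0% = enzyme with DMSO and 100% = wells lacking pPAFAH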
PAFAH1B2 FP inh = PAFAH1B2 (human) inhibition | P68402 | recombinant PAFAH1B2, FP-rhodamine activity probe, fluorescence polarization | inhibition, % at 3.39 µM | 1.2% of 340,000 active | AID 492953;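 active = inhibition above the mean of all tested compounds plus 3 SD, cut at about 24% in these data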;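 also: 0% = enzyme with DMSO and 100% = wells lacking PAFAH1B2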
Target sequence (P68402 whole entry, looked up): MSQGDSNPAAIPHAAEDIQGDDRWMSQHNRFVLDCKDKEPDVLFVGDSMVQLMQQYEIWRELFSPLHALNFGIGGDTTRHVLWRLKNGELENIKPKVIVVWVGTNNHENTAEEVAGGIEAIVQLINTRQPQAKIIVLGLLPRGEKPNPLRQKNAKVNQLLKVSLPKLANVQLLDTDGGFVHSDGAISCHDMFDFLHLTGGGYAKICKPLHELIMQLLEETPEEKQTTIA
Fam108B inh = counter-screen for RBBP9 inhibitors: inhibitors of mouse Fam108B | recombinant Fam108B, FP-Rh probe fluorescence polarization | inhibition, % at 9.51 µM | 0.33% of 300,000 active;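 active = inhibition above the screen mean inhibition plus 3 SD, computed separately per campaign, cut at about 18% in these data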;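 also: inhibitors lower polarization as less probe binds the enzyme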
PAFAH1B3 inh = PAFAH1B3 (human) inhibition. Q15102. 0.28% of 340,000 active. inhibition, % at 3.39 µM. recombinant PAFAH1B3, FP-rhodamine probe, fluorescence polarization;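 active = inhibition above the screen-wide average of all tested compounds plus 3 SD, cut at about 25% in these data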;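 also: 0% = enzyme with DMSO only and 100% = wells lacking PAFAH1B3 protein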
Target sequence (Q15102 whole entry, looked up): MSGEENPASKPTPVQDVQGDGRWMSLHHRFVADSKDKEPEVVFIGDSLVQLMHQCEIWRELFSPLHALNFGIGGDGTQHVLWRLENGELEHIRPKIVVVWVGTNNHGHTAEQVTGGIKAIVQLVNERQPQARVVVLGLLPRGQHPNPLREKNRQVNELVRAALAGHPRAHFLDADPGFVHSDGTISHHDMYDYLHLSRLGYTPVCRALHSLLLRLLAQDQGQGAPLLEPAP
Numbers without * were called inactive. An excerpt weighted towards active compounds, which were near 2.8% of everything screened.

For CCc1ccc(NC(=O)C2CCCN(S(=O)(=O)c3cccs3)C2)cc1 (stereo not drawn) the results were PAFAH2 inh -3.0, PME-1 inh 8.2, pPAFAH inh 8.6, PAFAH1B2 FP inh 0.2, Fam108B inh -5.8 and PAFAH1B3 inh -4.8.
COc1cccc(NC(=O)COC(=O)CCC2CCCC2)c1 was read as PAFAH2 inh 18.9, PME-1 inh -2.4, pPAFAH inh 27.7*, PAFAH1B2 FP inh 4.7 and PAFAH1B3 inh -0.5.
Cc1cc(Br)cc2cn[nH]c12 was read as PAFAH2 inh 2.3, PME-1 inh 8.9, pPAFAH inh 0.5, PAFAH1B2 FP inh -0.7, Fam108B inh -0.6 and PAFAH1B3 inh 0.1.
For CCN(CC)c1ccc(N=Cc2ccc(N(CC)CC)cc2O)cc1 the results were PAFAH2 inh -1.2, PME-1 inh -3.5, pPAFAH inh 29.4*, PAFAH1B2 FP inh 1.2, Fam108B inh 4.1 and PAFAH1B3 inh 4.1.
For CCC(=O)N1CCc2cc(S(=O)(=O)NC(Cc3ccccc3)C(=O)O)ccc21 (stereo not drawn) the results were PAFAH2 inh 8.0, PME-1 inh -0.3, pPAFAH inh 28.4*, PAFAH1B2 FP inh -1.3, Fam108B inh 4.1 and PAFAH1B3 inh 1.5.
`CC1(COS(N)(=O)=O)CCCCC1` gave PAFAH2 inh 11.2, PME-1 inh 2.3, pPAFAH inh 2.4, PAFAH1B2 FP inh 34.6*, Fam108B inh -3.6 and PAFAH1B3 inh 12.3.
`CCOC(=O)N1CCN(C(=O)c2ccccc2NC(C)=O)CC1` gave PAFAH2 inh 2.9, PME-1 inh -5.0, pPAFAH inh -0.1, PAFAH1B2 FP inh -1.9, Fam108B inh 0.8 and PAFAH1B3 inh 3.9.
`O=C(Nc1ccc(Cl)cc1)Nc1ccccc1NS(=O)(=O)c1cccs1` gave PAFAH2 inh 1.0, PME-1 inh -2.2, pPAFAH inh 16.9, PAFAH1B2 FP inh 26.5*, Fam108B inh 4.1 and PAFAH1B3 inh 10.1.
Screening CCN(CC)C1Oc2cc3c(cc2C(c2cc(OC)c(OC)c(OC)c2)C1C)OCO3 (stereo not drawn) returned PAFAH2 inh 5.3, PAFAH1B2 FP inh 2.5 and PAFAH1B3 inh 1.8.
Screening COc1ccccc1C(=O)NCC(=O)N1CC=C(c2ccccc2)CC1 returned PAFAH2 inh 1.7, PME-1 inh 5.2, pPAFAH inh -0.7, PAFAH1B2 FP inh 8.8 and PAFAH1B3 inh 5.0.
For CC(Sc1ccc(Cl)cc1)C(=O)Nc1ccc2c(c1)OCO2 (stereo not drawn) the results were PAFAH2 inh -0.9, PME-1 inh 1.8, pPAFAH inh 7.3, PAFAH1B2 FP inh 4.1, Fam108B inh 2.4 and PAFAH1B3 inh -3.2.
CCOc1ccc2nc(NC(=O)CSc3nc(-c4ccccc4)c(C#N)c(=O)[nH]3)sc2c1 was read as PAFAH2 inh -11.7, PAFAH1B2 FP inh 82.5* and PAFAH1B3 inh 2.0.
`CCc1ccccc1N(CC(=O)NC(C)(C)CC)C(=O)CCC(=O)Nc1nccs1` gave PAFAH2 inh 1.5, PME-1 inh -0.1, pPAFAH inh 9.0, PAFAH1B2 FP inh 4.7, Fam108B inh -3.8 and PAFAH1B3 inh -4.4.
For CN1CCCc2cc(C=O)ccc21 the results were PAFAH2 inh 5.8, PME-1 inh 3.8, pPAFAH inh 0.9, PAFAH1B2 FP inh 9.6, Fam108B inh -1.0 and PAFAH1B3 inh 4.6.
Cc1occc1C(=O)O/N=C(\N)c1ccc(Cl)cc1 was read as PAFAH2 inh 1.7, PME-1 inh -4.8, pPAFAH inh 0.3, PAFAH1B2 FP inh 34.4*, Fam108B inh -1.2 and PAFAH1B3 inh 0.6.
Screening Cc1cccc(NS(=O)(=O)c2cccc(C(=O)N3CCN(S(=O)(=O)c4ccccc4)CC3)c2)c1 returned PAFAH2 inh 5.7, PME-1 inh 13.7, pPAFAH inh 9.8, PAFAH1B2 FP inh 28.9*, Fam108B inh 0.4 and PAFAH1B3 inh 4.6.
For CCOc1ccc(-n2cc(-c3ccccc3)c3c(=O)[nH]cnc32)cc1 the results were PAFAH2 inh -0.4, PME-1 inh 7.6, pPAFAH inh 15.7, PAFAH1B2 FP inh 2.3, Fam108B inh 1.9 and PAFAH1B3 inh 5.7.
For CCC(CO)Oc1cc(NC(=O)Cc2ccccc2)c2ncn(C(C)C)c2c1 (stereo not drawn) the results were PAFAH2 inh 16.3, pPAFAH inh 26.3*, PAFAH1B2 FP inh 1.4 and PAFAH1B3 inh 0.6.
Screening CCOC(=O)c1sc2ncn(/N=C/c3ccc(O)c(OC)c3)c(=O)c2c1C returned PAFAH2 inh 1.8, PME-1 inh 0.7, pPAFAH inh -2.1, PAFAH1B2 FP inh 1.9, Fam108B inh 6.3 and PAFAH1B3 inh 11.5.
Screening Nc1cc(S(=O)(=O)Nc2ccc(Cl)cc2)ccc1N1CCOCC1 returned PAFAH2 inh 4.5, PME-1 inh 4.7, pPAFAH inh 25.0*, PAFAH1B2 FP inh 0.9, Fam108B inh -0.4 and PAFAH1B3 inh -2.7.
O=S(=O)(Oc1ccccc1N1CCCCC1)c1ccccc1 was read as PAFAH2 inh 7.4, PME-1 inh -4.2, pPAFAH inh -5.6, PAFAH1B2 FP inh 30.9*, Fam108B inh 3.6 and PAFAH1B3 inh 4.9.
Screening CC1=C(SCc2ccccc2)C(=O)c2ccccc2C1=O returned PAFAH2 inh 45.8*, PAFAH1B2 FP inh 22.5 and PAFAH1B3 inh 48.4*.
Screening Cc1ccc(S(=O)(=O)NCC(=O)OCc2ccccc2Br)cc1 returned PAFAH2 inh 3.0, PME-1 inh -5.4, pPAFAH inh 13.4, PAFAH1B2 FP inh 12.9, Fam108B inh 2.5 and PAFAH1B3 inh 8.1.
For Cc1ccc(S(=O)(=O)N2CCCNCC2)cc1 the results were PAFAH2 inh 10.3, PME-1 inh 1.3, pPAFAH inh 5.1, PAFAH1B2 FP inh 4.7, Fam108B inh 4.7 and PAFAH1B3 inh 4.6.
Screening CN(C)c1ccc(C(=O)N2CCCC(CCC(=O)N3CCN(c4ccccn4)CC3)C2)cc1 (stereo not drawn) returned PAFAH2 inh 1.8, PME-1 inh 0.9, pPAFAH inh 26.3*, PAFAH1B2 FP inh 4.2, Fam108B inh -2.5 and PAFAH1B3 inh 5.3.
For N/C(=N\OC(=O)CCCc1ccccc1)c1ccccc1 the results were PAFAH2 inh -1.2, PME-1 inh 7.6, pPAFAH inh 3.3, PAFAH1B2 FP inh 11.4, Fam108B inh -1.5 and PAFAH1B3 inh 10.2.
`Cc1ccc(NS(=O)(=O)c2cccc(C(=O)NCCCN3CCOCC3)c2)cc1` gave PAFAH2 inh 10.1, PME-1 inh 5.1, pPAFAH inh 34.2*, PAFAH1B2 FP inh 1.5, Fam108B inh 0.4 and PAFAH1B3 inh -0.7.
`Cc1ccc(CNC(=O)CCNC(=O)c2ccc([N+](=O)[O-])cc2)cc1` gave PAFAH2 inh 5.0, pPAFAH inh 3.5, PAFAH1B2 FP inh 19.5 and PAFAH1B3 inh 10.8.
For O=C1ON=C(c2ccccc2[N+](=O)[O-])/C1=C/c1cccc([N+](=O)[O-])c1O the results were PAFAH2 inh 0.1, PME-1 inh 2.1, pPAFAH inh 5.3, PAFAH1B2 FP inh 1.4 and PAFAH1B3 inh 4.5.
